Hit rate of the full screen: of about 210,000 compounds, about 5,900 (2.8%) were called active. Where a call stands in place of a potency, no number is given. About 5% were inconclusive and are not listed. Calls come from the whole dose curve; as a rule, active = well fitted activation curve with a large enough effect; inconclusive = small, poorly fitted or top-dose-only effect; inactive = no such curve, though single readings can be large or run the other way. This excerpt belongs to a sample that is enriched for actives.
test: qHTS Assay for Enhancers of SMN2 Splice Variant Expression; conditions: HEK293 SMN2-luciferase splicing reporter, luminescence, 30-36 h; series mostly up to 46.1 µM; note: nearly all actives have a fitted effect of over 55% in size
Excerpt: NIH Chemical Genomics Center [NCGC] NIH Molecular Libraries Probe Production centers Network [MLPCN] MLPCN Grant: R03 MH084179-01 Assay Submitter (PI): Elliot Androphy NCGC Assay Overview: Spinal muscular atrophy (SMA) is caused by insufficient levels of the survival motor neuron protein SMN. The SMN locus on chromosome 5q13 contains two inverted copies of SMN called SMN1 and SMN2 which are 99% identical at the amino acid level. SMN1 is a fully functional protein and SMN2 skips exon 7 90% of the time. Skipping of exon 7 produces non-functional protein product. 10% of the SMN2 protein includes exon 7 and is fully functional. In the SMA disease state, mutations in the SMN1 locus are the cause of the disease state. Because only 10% of SMN2 is of the fully functional form, it is not sufficient to overcome the deficiency produced by the loss of the SMN1 product. A therapy that either increase the amount of SMN2 product made or to increase the inclusion of exon 7 has been proposed for the treatment of SMA. We have designed an assay to identify small molecules that can increase the amount of functional SMN2 product by appending a luciferase reporter gene after the native SMN2 gene, such that inclusion of exon 7 in the expressed product places the luciferase sequence in frame, thus generating functional luciferase enzyme.
NCGC Assay Protocol Summary: This screen utilizes a luciferase reporter gene assay, combining the promoter and splicing based cassettes in tandem with the major portion of the native SMN2 cDNA, and then transfected into HEK293 cells. Compounds that increase luciferase signal presumably enhance expression of the functional SMN2 splice variant. Passaging media contained DMEM w/ glutamax (+phenol red) 10% FCS, 1x pen/strep, 200 ug/ml hygro, 1x sodium pyruvate. Assay media contained DMEM w/ glutamax (-phenol red) 10% FCS, 1x pen strep, 1x pyruvate Sequence, Parameter, Value, Description (1) Cells, […], 2000 cells/well, 1536 TC treated White solid bottom plate (2) Time, 10-12 hours, 37C 5% CO2 (3) Compound, 23 nl, MLSMR Library (4) Control Compound, 23 nL, Sodium butyrate st 4.5mM (final) conc (5) Time, 30-36 hours, 37C 5% CO2 (6) Reagent, 3 ul, One Glo (TM) from Promega (7) Time, 5-15 minutes, Room temp (8) Detector, Viewlux: luminescent read, 60 second integration, high speed 2x binning Keywords: Spinal muscular atrophy, SMA, SMN2, high throughput screening, MLSMR, MLPCN, NIH Roadmap, qHTS and NCGC
Potency is the fitted concentration of half-maximal effect.

Row | SMILES | Potency
1 | COc1c(C)cccc1C(=O)Nc1cc(Cl)ccc1N1CCOCC1 | inactive
2 | O=C(CSc1nnc(-c2ccc([N+](=O)[O-])cc2)o1)Nc1ccccn1 | 3.16 µM (active)
3 | O=C(NCc1ccco1)c1cccn2c(=O)c3c4c(sc3nc12)CCCC4 | inactive
4 | Cc1ccc(NC(=O)NC(=O)N(C2CCCCC2)S(=O)(=O)c2ccccc2)cc1 | 7.94 µM (active)
5 | COc1ccccc1N1CCN(c2ncnc3onc(-c4cccc(Cl)c4)c23)CC1 | inactive
6 | Cc1ccccc1C(=O)NCc1nc(-c2ccc(Cl)cc2)no1 | inactive
7 | COc1cccc(OCCOc2cccc(/C=N/n3cnnc3)c2)c1 | 8.91 µM (active)
8 | O=C(O)c1ccc(NC(=O)c2cccs2)cc1 | inactive
9 | O=C(Nc1ccccc1)c1ccccc1NC(=O)C(F)(F)F | 10 µM (active)
10 | O=c1[nH]c(CN2CCOCC2)nc2cc(Cl)ccc12 | inactive
11 | Cc1ccc(-c2cc(N)n(Cc3cccc(Cl)c3)n2)cc1 | inactive
12 | COc1ccc(/C=C/c2noc(-c3ccccc3O)n2)cc1OC | inactive
13 | COc1ccccc1CNC(=O)C(Cc1ccccc1)NS(=O)(=O)c1ccc2c(c1)oc(=O)n2C (centres undefined) | inactive
14 | COc1cccc(CNC(=O)c2cc(=O)[nH]c3ccc(S(=O)(=O)N4CCCCC4)cc23)c1 | inactive
15 | COc1ccc2nc(Nc3nc4cc5c(cc4s3)OCCO5)sc2c1 | 20 µM (active)
16 | CCc1cc2c(cc3c(=O)n(CC(=O)NCc4cccc(Cl)c4)nc(CC)n32)s1 | inactive
17 | CC(CCCc1ccccc1)NC(=O)c1nn(-c2ccc(Cl)cc2)nc1CO (centres undefined) | inactive
18 | COc1ccc(CNC(=O)Cn2nnc(-c3ccccc3F)n2)cc1 | inactive
19 | O=C(NCN1CCN(CCO)CC1)c1cnccn1 | inactive
20 | CCc1nccn1S(=O)(=O)c1cc(Br)ccc1Br | inactive
21 | Cc1ccc2nc(-c3ccc(O)cc3)c(Nc3ccc4c(c3)OCO4)n2c1 | inactive
22 | COc1ccc(C(CC(=O)O)NC(=O)Cc2ccccc2)cc1 (centres undefined) | inactive
23 | COc1ccc(-n2ncc3c(N4CCc5ccccc54)ncnc32)cc1 | 5.62 µM (active)
24 | O=C(Cn1ncc2c3ccccc3n(Cc3ccccc3)c2c1=O)NCc1ccccn1 | inactive
25 | Cc1nc(NC(=O)C2CCCCC2)sc1C | 20 µM (active)
26 | CCCNC(=O)CCn1nc(-c2ccccc2)c2ccccc2c1=O | inactive

Row | SMILES | Potency
27 | Cc1ccc(-n2nc(C)c(/C=N/NC(=O)c3cccs3)c2Cl)cc1 | inactive
28 | COc1ccc(Cn2c(=O)n(-c3ccccc3C)c(=O)c3c4c(sc32)CN(C(C)=O)CC4)cc1 | inactive
29 | Cn1c(CN2CCOCC2)nc2cc(NC(=O)c3ccc(Cl)cc3)ccc21 | inactive
30 | Cc1ccc2c(c1)-c1c(cnn1CC(=O)Nc1ccccc1C#N)CO2 | inactive
31 | Cc1cc(N/C=C\C(=O)c2ccc(Cl)c(Cl)c2)no1 | inactive
32 | CCc1nn(CCCC(=O)NC(C)c2ccccc2)c(=O)c2cc3occc3n12 (centres undefined) | inactive
33 | O=S(=O)(NCC(c1ccccc1)N1CCc2ccccc21)c1ccccc1 (centres undefined) | inactive
34 | CSc1ccc(/C=N/NC(=O)c2cccc(Cl)c2)cc1 | 10 µM (active)
35 | O=C(Cn1c(=O)n(-c2ccc(F)cc2)c(=O)c2sc3ccccc3c21)NC1CCCC1 | inactive
36 | CCOC(=O)c1sc(NC(=O)COc2ncnc3ccccc23)c(C(=O)OCC)c1C | inactive
37 | COc1ccc(OCCCC(=O)NCCc2ccccc2)cc1 | inactive
38 | Cc1ccc(C)c(N2CCN(C(=O)CN3C(=O)COc4ccc(S(=O)(=O)N5CCCCCC5)cc43)CC2)c1 | inactive
39 | COc1ccc(C(=O)NC(=S)Nc2ccc(Cl)cn2)cc1OC | inactive
40 | Cc1ccccc1NC(=O)c1cc2c([nH]c1=O)CC(C)(C)CC2=O | inactive
41 | Cc1cccc(NC(=O)/C=C/c2ccc3c(c2)OCO3)n1 | 2.24 µM (active)
42 | CC(C)NC(=O)c1nn(-c2ccccc2F)nc1CO | inactive
43 | CCCC(=O)Nc1ccc2oc(-c3ccc(O)c(Br)c3)nc2c1 | 11.2 µM (active)
44 | c1c2c(cc3sc(N4CCCCC4)nc13)OCCO2 | 0.501 µM (active)
45 | CCOc1ccc(-c2n[nH]c3c2C(c2ccccc2OC)N(c2ccc(Br)cc2)C3=O)cc1 (centres undefined) | inactive
46 | COc1cccc(C(=O)NC2=NC(c3ccc(N(C)C)cc3)CC(=O)N2)c1 (centres undefined) | inactive
47 | Cc1ccc(S(=O)(=O)c2nc(-c3ccco3)oc2SCC(=O)Nc2ccc(F)cc2)cc1 | inactive
48 | CC(=O)Nc1cccc(C(=O)Nc2nc(C)cs2)c1 | inactive
49 | Cc1cc(C)c2oc(C(=O)Nc3ccc(S(=O)(=O)N(C)c4ccccc4)cc3)cc(=O)c2c1 | inactive
50 | O=C(CCn1c(=O)c2ccccc2n(Cc2ccc(Cl)cc2)c1=O)NCc1ccc2c(c1)OCO2 | inactive
51 | COc1ccc(CNc2nc(-c3ccc(Cl)cc3)cc(C(F)(F)F)n2)cc1 | inactive
52 | Cc1ccc(/C=N\n2c(-c3ccccc3)n[nH]c2=S)s1 | inactive

Row | SMILES | Potency
53 | CC(C)Cn1c(=O)c2ccccc2n2c(CCC(=O)N3CCN(c4cccc(Cl)c4)CC3)nnc12 | inactive
54 | CCCCC(CC)CNC(=O)C1CCN(S(=O)(=O)c2cccc3nsnc23)CC1 (centres undefined) | inactive
55 | Cc1ccc2nc(/C(C#N)=C\c3ccc(OC(=O)c4cccs4)cc3)[nH]c2c1 | inactive
56 | O=C(O)Cc1ccc(NC(=O)c2cccs2)cc1 | inactive
57 | Cc1ccc(NC(=S)NC(=O)c2ccc(-c3ccccc3)cc2)c(C)c1 | inactive
58 | COc1cccc(C(=O)N(Cc2cccc(Cl)c2)Cc2ccco2)c1 | inactive
59 | O=c1oc2ccccc2cc1-c1csc(Nc2ccc(O)cc2)n1 | 11.2 µM (active)
60 | Cc1nn(CCOc2ccccc2)c(=O)n1-c1ccccc1F | 17.8 µM (active)
61 | COc1ccc(C(=O)/C=C/Nc2ccccn2)cc1 | 1.41 µM (active)
62 | COc1cc(C(=O)OCc2ccc([N+](=O)[O-])cc2)cc(OC)c1OC | inactive
63 | COc1cc(SC)ccc1C(=O)Nc1cc(C)ccn1 | 2.24 µM (active)
64 | COc1cccc2cc(-c3nc(Cl)c4c5c(sc4n3)CC(C)CC5)c(=O)oc12 (centres undefined) | inactive
65 | CCCN(CCC)c1ccc(C(O)c2nnc(-c3ccccc3)o2)cc1 (centres undefined) | inactive
66 | Cc1cc(NC(=O)c2cccc(Cl)c2)ccc1-c1cc2ccccc2oc1=O | inactive
67 | O=C(CSCc1cccs1)N1CCCC1 | 12.6 µM (active)
68 | O=C(Nc1ccc(O)c(-c2nc3ccccc3o2)c1)c1ccc(-c2cccc(Cl)c2)o1 | inactive
69 | COc1ccc(CNC(=O)Cc2coc3ccc(C(C)C)cc23)cc1 | inactive
70 | CCOc1ccc2nc(Nc3nc4ccc(NC(C)=O)cc4s3)sc2c1 | inactive
71 | COc1cc(/C=N\Nc2ccc([N+](=O)[O-])cn2)ccc1OCC(=O)O | inactive
72 | CC(=O)c1c(C)n(S(=O)(=O)c2ccc(Cl)cc2)c2ccc(NS(=O)(=O)c3ccc(Cl)cc3)cc12 | inactive
73 | Cc1cc(C)cc(OCC(=O)Nc2ccc(S(=O)(=O)Nc3ccccn3)cc2)c1 | inactive
74 | CCN1CCN(Cc2c(O)ccc3oc(C)c(C(=O)Nc4ccc(C)cc4C)c23)CC1 | inactive
75 | CC1CCN(c2nc3ccc(C(=O)N4CCN(c5ccccc5)CC4)cc3s2)CC1 | inactive
76 | COc1ccccc1CC(=O)Nc1ccc(F)cc1F | inactive
77 | O=C(Nc1nnc(SCc2ccccc2)s1)c1ccco1 | inactive
78 | Cc1c(O)cc(O)c2c(=O)c(-c3ccc(O)cc3)coc12 | inactive

Row | SMILES | Potency
79 | Cc1ccccc1Nc1nc(N)nc(CSc2ccccc2)n1 | 14.1 µM (active)
80 | COc1cccc(N2CCN(S(=O)(=O)c3cc(Br)cc4c3N(C(=O)C3CC3)CC4)CC2)c1 | inactive
81 | COc1cc(CCC(=O)OCC(=O)Nc2cccc(S(N)(=O)=O)c2)cc(OC)c1OC | inactive
82 | COC(=O)CCC(=O)N1CCCC(CO)(Cc2ccccc2)C1 (centres undefined) | 14.1 µM (active)
83 | Cc1ccc(NC(=O)NC(=O)CSc2nnc(-c3ccc(OC(F)F)cc3)n2N)c(C)c1 | inactive
84 | COc1ccc(C=Nc2cccc3ncccc23)cc1 | inactive
85 | Cc1cccc(-c2noc(-c3ccc(F)cc3)n2)c1 | 11.2 µM (active)
86 | Cc1cc(C)c2oc(C(=O)Nc3ccc(S(=O)(=O)Nc4nccc(C)n4)cc3)cc(=O)c2c1 | inactive
87 | NS(=O)(=O)c1ccc(NC(=O)COc2ccc(S(=O)(=O)NC3CCCCC3)cc2)cc1 | inactive
88 | COc1ccc2nc(Nc3nc(-c4cc5ccccc5oc4=O)cs3)sc2c1 | inactive
89 | CCCCOC(=O)CSc1ncnc2sc3c(c12)CCC(C)C3 (centres undefined) | inactive
90 | COC(=O)c1c(NC(=O)c2ccc(Cl)c(Cl)c2)sc2c1CCCC2 | inactive
91 | Cc1ccnc(NC(=O)c2ccoc2C)c1 | 15.8 µM (active)
92 | O=C(CCCCn1c(=O)c2ccccc2n(CC(=O)Nc2cccc(C(F)(F)F)c2)c1=O)NCc1ccc2c(c1)OCO2 | inactive
93 | CCOc1ccc2nc(C(=O)N3CCCC(C)C3)sc2c1 (centres undefined) | 2.82 µM (active)
94 | CCOc1ccc(N(Cc2ccccc2)C(=O)c2nc(S(C)(=O)=O)ncc2Cl)cc1 | inactive
95 | Cc1cccc(NC(=O)CSc2nnc(CNC(=O)c3cccc(C)c3)n2-c2ccccc2)c1 | inactive
96 | N/C(=N\OC(=O)Cc1ccc([N+](=O)[O-])cc1)c1ccccn1 | inactive
97 | COc1ccc(NC(=O)c2ccc3oc(=O)c(S(=O)(=O)c4ccc(F)cc4)cc3c2)c(OC)c1 | inactive
98 | CCCCCc1ccc(-c2ccc(C(=O)O)cc2)nc1 | 3.98 µM (active)
99 | Cc1cc(NC(=O)CC(C)C)cc(-c2nc3ncccc3o2)c1O | inactive
100 | Cn1c(=NC(=O)CSCC(=O)N2CCOCC2)sc2ccccc21 | inactive
101 | CCOc1ccc(S(=O)(=O)c2cn(Cc3ccccc3)c3ccc(OCC)cc3c2=O)cc1 | inactive
102 | CCC(=O)N1CCc2cc(S(=O)(=O)NC(Cc3ccccc3)C(=O)NCc3ccccc3)ccc21 (centres undefined) | inactive
103 | Cc1nonc1NC(=O)CSc1nc2ccccc2cc1C#N | inactive
104 | C/C(=N/NC(=O)CCc1ccccc1)c1ccco1 | inactive
